The source of these data is PubChem BioAssay AID624040 (The Scripps Research Institute Molecular Screening Center, 2012).

Hit rate of the full screen: of about 360,000 compounds, about 2,100 (0.58%) were called active. The entries come from a sample that favours actives as a whole. A number with no mark means an inactive call.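 How the source made its calls: active means inhibition above a per-plate cutoff, the mean of that plate's test compounds plus 3 SD (cut at about 27% in these data); inactive means the rest.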

In the assay the target is Muscarinic acetylcholine receptor M5 (Homo sapiens) (UniProt P08912). Briefly: human M5 muscarinic receptor antagonists, primary screen, CHO cells, Fluo-8 calcium fluorescence (AID 624040).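 Further: 0% = acetylcholine EC80 with DMSO and 100% = DMSO without agonist.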 Conditions: CHO-hM5 cells, ACh EC80, at 3 µM, hits give high values.
Muscarinic acetylcholine receptor M5 (Homo sapiens), sequence (P08912 whole entry, looked up): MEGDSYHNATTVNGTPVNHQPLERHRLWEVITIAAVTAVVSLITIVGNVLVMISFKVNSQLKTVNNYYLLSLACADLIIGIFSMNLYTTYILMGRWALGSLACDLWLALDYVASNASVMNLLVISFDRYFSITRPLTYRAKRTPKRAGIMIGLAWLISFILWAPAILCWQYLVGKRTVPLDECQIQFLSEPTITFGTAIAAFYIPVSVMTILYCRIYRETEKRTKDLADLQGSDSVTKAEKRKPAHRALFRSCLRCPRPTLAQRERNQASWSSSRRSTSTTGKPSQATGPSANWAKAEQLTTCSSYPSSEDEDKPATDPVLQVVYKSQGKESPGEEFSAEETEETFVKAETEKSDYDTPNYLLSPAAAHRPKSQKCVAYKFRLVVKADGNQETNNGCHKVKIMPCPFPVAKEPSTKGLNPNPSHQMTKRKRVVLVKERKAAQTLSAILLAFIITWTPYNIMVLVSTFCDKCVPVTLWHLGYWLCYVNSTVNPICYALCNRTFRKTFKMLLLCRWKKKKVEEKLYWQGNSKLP
As a reminder, the inhibition is the relative decrease from the control value, in per cent. On to `CCOc1cc(C(C(=O)NCC2CCCO2)N(C(=O)Cn2nnc3ccccc32)c2cccc(OC)c2)ccc1O` (stereo unspecified), for which the inhibition was 31.8% (active).
In the case of `C#CCO[C@@H]1C[C@H](n2cnc3c(=O)[nH]c(NC(=O)C(C)C)nc32)O[C@@H]1CO`, the inhibition was 9.77%.
Then `CC(C)C(=O)Nc1ccc2c3c(cccc13)CC2`, with -8.88%; and `Cc1cc(N2CCCC2)ccc1NC(=O)COc1ccc(Cl)cc1`, with -1.18%.
Then `COc1cc(NC(=O)c2ccccc2NS(=O)(=O)c2ccc(Cl)s2)cc(OC)c1`, with 14.3%; and `c1ccc(COc2ccccc2CNCc2cccnc2)cc1`, with 6.7%.
For the compound `NC1=NC(=O)S/C1=C\c1ccc(O)cc1`, the inhibition was -0.48%.
In the case of `CCCCN(CCCC)CCNC(=O)CN1C(=O)COc2ccc(S(=O)(=O)N3CCOCC3)cc21` it was -0.51%.
`CCCCCC1CCC(c2nnc(SCC(C)=O)o2)CC1` (stereo unspecified): the inhibition is -0.26%.
Then `CN(c1ccccc1)S(=O)(=O)c1cccc(C(=O)NNC(=O)c2ccncc2)c1`, with 1.22%.
In the case of `COc1ccc(OCCNS(=O)(=O)Cc2ccccc2)cc1` it was 4.63%; in that of `CN(Cc1cn(Cc2ccc(C(F)(F)F)cc2)nn1)C1CN(Cc2cn(Cc3ccc(C(F)(F)F)cc3)nn2)S(=O)(=O)C1` (stereo unspecified), 28.6% (active); in that of `COc1ccccc1CNc1nc(Nc2ccccc2Cl)c2sccc2n1`, 11.1%.
For the compound `COc1ccc(-c2cc3nc(C)c(CCC(=O)NC(C)CCc4ccco4)c(C)n3n2)c(OC)c1` (stereo unspecified), the inhibition is -13.5%.
In the case of `N#CCCN(C(=S)Nc1ccc(Cl)c(Cl)c1)C1CCCCC1` it was 24.6%.
For the compound `COc1ccc(S(=O)(=O)NCCOc2ccccc2)cc1F`, the inhibition was -2.02%.
In the case of `O=C1C(Cl)=C(Oc2ccccc2)C(=O)c2ccccc21` it was 30.4% (active); in that of `c1ccc2cc3[nH]c(CN4CCCCC4)nc3cc2c1`, 7.88%; in that of `O=C(NCc1cccnc1)c1nc(-c2cccs2)no1`, 5.2%.
In the case of `FC(F)(F)Oc1ccccc1C(c1nnnn1C1CCCCC1)N1CCN(C/C=C/c2ccccc2)CC1` (stereo unspecified) it was -11.2%.
Then `CCN(CC)C(=O)C1CCCN(Cc2cccc(Cl)c2)C1` (stereo unspecified), with 2.81%; and `COc1ccccc1NC(=S)N1CCN(C(c2ccccc2)c2ccccc2)CC1`, with 32.8% (active).
`Cc1ccc(C)n1-c1ccncc1`: the inhibition was 2.29%.
Then `O=C(Cc1ccc(S(=O)(=O)N2CCOCC2)s1)N1CCN(c2ccc(C(F)(F)F)cc2[N+](=O)[O-])CC1`, with 17.4%; and `CC(C)(C)N(CC#CCC(O)(c1ccccc1)C1CCCC1)CCO` (stereo unspecified), with 8.39%; and `CSc1ncc(C(=O)Nc2ccc(C)cc2C)c(C)n1`, with 0.26%.
Then `Fc1ccc(COc2cccc(-c3n[nH]c(=S)o3)c2)cc1`, with 8.85%; and `O=C(CNCCO)NC12CC3CC(CC(C3)C1)C2`, with -2.76%; and `CSc1nccc(NC(=O)c2ccc(C(C)(C)C)cc2)n1`, with 32.5% (active).
In the case of `Cc1cccc(-n2c(Cc3cc(=O)[nH]c(=O)[nH]3)nnc2SC(C)C)c1` it was -3.22%; in that of `O=C(NC(=S)NC1CCS(=O)(=O)C1)c1cccc([N+](=O)[O-])c1` (stereo unspecified), -3.13%.
As for `Cc1cn([C@H]2C[C@H](O)[C@@H](/C=C/C(=O)NCCCc3ccccc3)O2)c(=O)[nH]c1=O`, the inhibition is 6.27%.
In the case of `COc1ccc(CC(=O)NC2CCSc3ccccc32)cc1OC` (stereo unspecified) it was 17.6%; in that of `CCCCCC(O)(CCN1CCCCC1)c1ccccc1` (stereo unspecified), 98.2% (active); in that of `O=C1NC[C@@H](Cc2ccc(O)cc2)N(CCc2cccc(F)c2)C1=O`, 10.1%.
In the case of `Fc1cccc2ncnc(OCc3ccccc3)c12` it was 4.79%; in that of `CCCN(Cc1cc2cccc(C)c2[nH]c1=O)S(C)(=O)=O`, -2.81%; in that of `O=C(CSc1nnc(-c2c[nH]c3ccccc23)n1-c1ccc(F)cc1)NCc1ccco1`, -3.75%.
In the case of `CCN(CC)S(=O)(=O)c1ccc(N(C)Cc2ccc(C(F)(F)F)cc2)nc1` it was 29% (active); in that of `CCN1CCN(C(=O)/C=C\C(=O)O)CC1`, 2.54%; in that of `CCSc1nsc(NC(=O)Nc2cccc(C(C)=O)c2)n1`, 22.5%.
Consider `COc1cccc(CNC(=O)CCC2CCCN(C(=O)c3ccoc3C)C2)c1` (stereo unspecified), for which the inhibition was 12.6%.
In the case of `CN(Cc1cccnc1)C(=O)c1cc(COc2ccc3ncccc3c2)on1`, the inhibition was 42.6% (active).
In the case of `Cc1cc(Br)ccc1NC(=O)c1sc2ncn(CC(=O)N3CCN(c4ccccn4)CC3)c(=O)c2c1C` it was -9.8%; in that of `COn1c(=O)c(=O)n(OC)c2ccccc21`, 6.69%; in that of `CC(=O)N1CCC(N(C(=O)Nc2ccc(Cl)cc2)C(C)C)CC1`, 12.4%.
Then `Cc1cccc(NS(=O)(=O)c2ccc(C)c(C(=O)NCC(c3ccccc3)N(C)C)c2)c1` (stereo unspecified), with 5.12%; and `COc1ccc(Cn2cc(CN3CCS(=O)(=O)N(Cc4ccc(-c5cccc(Cl)c5)cc4)C(C)C3=O)nn2)cc1` (stereo unspecified), with -2.91%; and `CN(C)CCOC(=O)C(c1ccccc1)C1(O)CCCC1` (stereo unspecified), with 98.1% (active).
With `COCCNC(=O)C1(C)CCCN(Cc2cccc(F)c2)C1` (stereo unspecified), the inhibition was 4.07%.
In the case of `CCN1CCN(C(=O)N[C@@H](C(=O)N[C@@H]2C(=O)N3C(C(=O)O)=C(CSc4nnnn4C)CS[C@H]23)c2ccc(O)cc2)C(=O)C1=O` it was -7.79%; in that of `COc1ccc(C(=O)Cn2nnc(-c3ccc(N4CCOCC4)cc3)n2)cc1OC`, 16.5%; in that of `COc1ccc(C(c2nnnn2C2CCCC2)N2CCN(C/C=C/c3ccccc3)CC2)cc1` (stereo unspecified), 42% (active).
`Cc1cc2cc(CNC(=O)c3cccs3)ccc2[nH]1`: the inhibition is 97.7% (active).
In the case of `O=C(COc1ccc(F)cc1Br)NCC1COc2ccccc2O1` (stereo unspecified) it was -3.52%.
In the case of `Cc1cc(C)c(OCC(=O)N(Cc2cccs2)C2CCS(=O)(=O)C2)c(C)c1` (stereo unspecified) it was 5.07%; in that of `CN(C)C(CNC(=O)c1cccc(S(=O)(=O)Nc2ccc(Br)cc2)c1)c1ccco1` (stereo unspecified), 4.75%; in that of `Cc1ccc(C(c2nnnn2CS(=O)(=O)c2ccc(C)cc2)N2CCC(C(N)=O)CC2)cc1` (stereo unspecified), -9.51%.
In the case of `COc1cccc(-n2c(N)cc(=O)nc2SCC(=O)Nc2cc(C)on2)c1` it was -11.3%; in that of `O=C(Nc1ccc(Cl)cn1)Nc1cccs1`, 31.8% (active).
For the compound `CC1CN(c2nc(-c3ccccc3)nnc2-c2ccccc2)CC(C)O1` (stereo unspecified), the inhibition was 0.03%.
In the case of `Cc1ccc(S(=O)(=O)N2CCOCC2)cc1C(=O)OC1CCCCC1=O` (stereo unspecified) it was 5.95%; in that of `O=C(O)C(c1ccccc1)C1(O)CCCCC1` (stereo unspecified), -13.2%; in that of `Cc1ccc(S(=O)(=O)N2CCCC(C(=O)N3CCN(C)CC3)C2)cc1` (stereo unspecified), -2.93%.
On to `CCCCCCCCCCOC(=O)Cn1c(COc2cccc(OC)c2)[n+](C)c2ccccc21`, for which the inhibition was 31% (active).
Then `CCc1ccc(-c2cc(C)no2)cc1S(=O)(=O)NCCc1ccc(S(N)(=O)=O)cc1`, with -7.03%; and `O=C(CCC1CCCCC1)Nc1cc(C(F)(F)F)ccc1N1CCOCC1`, with 10.2%; and `CCOc1ccc2[nH]c(=O)c(CN(CCCO)S(=O)(=O)c3ccc(F)cc3)cc2c1`, with 11.3%.
In the case of `CCC(C(=O)OCC(=O)Nc1ccc(C(=O)Nc2ccc(OC)cc2)cc1)c1ccccc1` (stereo unspecified), the inhibition was 36.3% (active).
As for `CC(=O)NC(CC(=O)Nc1nccs1)c1ccccc1` (stereo unspecified), the inhibition is -3.08%.
Then `CCOc1c(OC)cccc1C(=O)NCC1(c2ccccc2)CCCC1`, with 15.3%; and `O=C(CCCN=C1NS(=O)(=O)c2ccccc21)OCC(=O)c1ccc(F)c(F)c1`, with 7.17%.
In the case of `CCCNC(=O)N1CCN(C(=O)NCCC)CC1` it was 8.13%; in that of `Cc1ccc(C(C(=O)NCc2ccco2)N(CC2CCCO2)C(=O)Cn2nnc3ccccc32)cc1` (stereo unspecified), -3.06%; in that of `COc1ccc(CCNC(=O)CCc2ccccc2O)cc1OC`, -1.37%.
As to `CN(CC#CCC(c1ccccc1)c1ccccc1)C(C)(C)C`, the inhibition is 56.4% (active).
As for `Cc1ccc(-c2noc(CNC(=O)c3ccoc3C)n2)cc1`, the inhibition is 12.7%.
In the case of `Cc1ccccc1CSc1nnc(-c2ccccn2)n1N` it was -0.16%.
Then `COc1ccc(NC(=O)CC2C(=O)NC3CCCCC3N2C(=O)c2ccc(F)cc2)cc1` (stereo unspecified), with 23.2%; and `Clc1ccc(C[n+]2cc(-c3ccc(Cl)cc3)n3c2CCC3)cc1`, with 32.4% (active).
Consider `Cc1ccc(NC(=O)c2ccc(Oc3ncccn3)cc2)cc1`, for which the inhibition was 9.93%.
In the case of `CCN1CCC2(CC1)N=C(c1ccc(F)cc1)C(=S)N2C(=O)c1ccc(C)cc1` it was 69.5% (active); in that of `Cn1c(CCCOc2ccc(Cl)cc2Cl)n[nH]c1=S`, 6.7%; in that of `CC1=C(C(=O)N2CCOCC2)CC(CC(=O)NCc2ccco2)C(=O)N1Cc1ccc(F)cc1` (stereo unspecified), -4.73%.
On to `CCOc1ccc(C(=O)Nc2ccc(S(=O)(=O)Nc3cc(C)on3)cc2)cc1`, for which the inhibition is 7.9%.
Then `Nc1c(Cl)cc(-c2csc(N3CCCC3c3nc4cc(Cl)c(Cl)cc4n3CCOCCO)n2)cc1Cl` (stereo unspecified), with 15.2%; and `CCCCCc1c(-c2cccc(Br)c2)ncn1CCc1ccccc1OC`, with -1.26%; and `CC(C)(C)C(=O)c1c(N)[nH]c(C(=O)c2ccccc2)c1-c1ccc(F)cc1`, with -1.9%.
In the case of `CC(NC(=O)C(=O)Nc1nccs1)c1ccccc1` (stereo unspecified) it was 30.9% (active); in that of `Cc1sc(NC(=O)C2C3CCC(O3)C2C(=O)O)c(C(=O)OC(C)C)c1-c1ccc(Cl)cc1` (stereo unspecified), -0.97%; in that of `COc1ccc(C(=O)NC2CC2)cc1OC1CCN(C/C=C/c2ccccc2)CC1`, 3.15%.
